HIF-2a block – HIF-2a inhibition | actives 0.72% (n = 360,000) | 786-0 RCC cells HIF-2a reporter, luciferase luminescence, overnight | inhibition, % at 18.8 µM;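 active means inhibition of the luminescence signal of 40% or more relative to plate controls, in a single-dose primary screen at 18.75 µM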
TROY signal inh – inhibitors of TROY-dependent NF-kB signaling | Q293 LMP1-TROYcd NF-kB luciferase reporter, 4 h | inhibition, % at 10 µM | actives 0.98% (n = 360,000) | AID 1347056;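 active means compounds whose plate-normalised and pattern-corrected inhibition of the luciferase reporter signal at the single screening dose is 50% or more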
HSP90 inh – blocks HSP90-mediated luciferase refolding in reticulocyte lysate; Rabbit reticulocyte lysate, luciferase refolding luminescence, 3 h; actives 0.91% (n = 290,000); AID 1789; inhibition, % at 5.6 µM;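 active means inhibition above the screen-wide mean plus 3 SD, computed separately per campaign, cut at about 16% in these data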;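 further: 0% = DMSO wells and 100% = 60 µM geldanamycin wells; inhibitors lower the luminescence because luciferase stays unfolded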
aSyn UTR inh – MLPCN primary screen, SNCA 5' untranslated region. alpha-synuclein 5'UTR reporter, inhibitor activity. inhibition, % (tested at 7.5 µM). actives 0.82% (n = 300,000). AID 1813; in the data active means inhibition above about 60%; inconclusive means no clear call, values can overlap the other calls;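 further: H4 neuroglioblastoma cells stably carrying SNCA 5'UTR luciferase fusion; 0% = DMSO wells and 100% = positive control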
TWEAK-Fn14 inh – blocks TWEAK-Fn14 interaction in a reporter cell assay; TWEAK-stimulated Fn14 reporter cells, luciferase luminescence, 8 h; inhibition, % at 10 µM; actives 2% (n = 360,000); AID 1159606; in the data active means inhibition above about 50%
C8 TRAIL sens – sensitizes caspase-8 expressing cells to TRAIL; NB7+C8 cells + TRAIL, ATPlite viability luminescence; inhibition (viability loss, TRAIL sensitization), % at 10 µM; actives 1% (n = 360,000);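 active means compounds causing at least 50% loss of cell viability in the single-dose screen, relative to plate controls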
Mdm2-MdmX confirm – Mdm2/MdmX (human) interaction inhibition, confirmed | shares compounds with HIF-2a block | AID 504601 | actives 99% (n = 740) | inhibition, % at 8 µM | SaOS-2 split-luciferase Mdm2/MdmX complementation, luminescence;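 active means mean inhibition of the luminescence signal across two replicates at or above 26 percent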
Target sequence (O15151 whole entry, looked up): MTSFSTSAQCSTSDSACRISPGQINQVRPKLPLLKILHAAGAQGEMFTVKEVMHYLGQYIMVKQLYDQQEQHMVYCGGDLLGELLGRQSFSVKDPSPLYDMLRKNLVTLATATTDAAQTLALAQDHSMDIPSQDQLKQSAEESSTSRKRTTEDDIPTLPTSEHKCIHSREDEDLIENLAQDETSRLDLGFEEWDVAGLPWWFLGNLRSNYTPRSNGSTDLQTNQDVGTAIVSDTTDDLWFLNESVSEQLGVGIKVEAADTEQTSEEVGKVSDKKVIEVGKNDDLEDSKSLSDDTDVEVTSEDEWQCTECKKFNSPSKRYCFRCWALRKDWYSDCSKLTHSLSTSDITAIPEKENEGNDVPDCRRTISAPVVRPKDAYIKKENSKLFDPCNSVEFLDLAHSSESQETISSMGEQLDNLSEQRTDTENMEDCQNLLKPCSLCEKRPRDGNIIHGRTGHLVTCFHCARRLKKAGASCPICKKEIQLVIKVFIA
Target sequence (Q00987 whole entry, looked up): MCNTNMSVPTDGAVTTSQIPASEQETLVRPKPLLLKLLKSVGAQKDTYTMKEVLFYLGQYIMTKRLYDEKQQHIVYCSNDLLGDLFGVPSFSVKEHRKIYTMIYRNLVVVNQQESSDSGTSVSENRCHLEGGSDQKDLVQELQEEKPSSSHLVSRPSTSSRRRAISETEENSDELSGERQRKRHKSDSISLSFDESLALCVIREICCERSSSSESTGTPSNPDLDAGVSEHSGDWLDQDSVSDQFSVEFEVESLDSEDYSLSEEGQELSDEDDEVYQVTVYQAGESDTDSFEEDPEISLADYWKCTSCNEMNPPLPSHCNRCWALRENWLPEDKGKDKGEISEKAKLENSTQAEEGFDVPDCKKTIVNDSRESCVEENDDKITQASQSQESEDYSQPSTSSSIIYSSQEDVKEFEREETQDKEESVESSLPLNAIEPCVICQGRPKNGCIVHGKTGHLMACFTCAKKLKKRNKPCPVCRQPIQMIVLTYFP
HIF-2a inh conf – HIF-2a inhibition, single concentration confirmation. shares compounds with HIF-2a block. 786-0 RCC cells, HIF-2a luciferase reporter luminescence, overnight. AID 651580. inhibition, % at 18.8 µM. actives 56% (n = 1,800);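 active means mean inhibition across four replicates of at least 40 percent at the single tested concentration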
HIF-1a cs – HIF-1a inhibition counter-screen for HIF-2a hits; inhibition, % at 18.8 µM; AID 651589; actives 72% (n = 1,800); shares compounds with HIF-2a block; MiaPaCa-2 HIF-1a luciferase reporter, desferoxamine, overnight;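 active means mean inhibition of the reporter signal across four replicates at the single tested dose of 50% or more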
Numbers without * were called inactive; ? = inconclusive; / = no result shown. In the library only some 3.9% were active in any assay of this set; here they are far more common.

SMILES	HIF-2a block	TROY signal inh	HSP90 inh	aSyn UTR inh	TWEAK-Fn14 inh	C8 TRAIL sens	Mdm2-MdmX confirm	HIF-2a inh conf	HIF-1a cs
Cc1cccc(/C=C/C(=O)c2ccc([N+](=O)[O-])o2)c1	14	23	/	14	61*	33	103*	/	/
O=C(Cn1cc(COc2ccc3ccccc3c2)nn1)NS(=O)(=O)c1cccc(OC(F)F)c1	16	2	/	/	-35	2	/	/	/
Cc1cccc(Nc2nc(N)nc(CCl)n2)c1C	-14	-16	-4	3	-1	94*	103*	/	/
O=C(C(=Cc1ccc(F)cc1)C(=O)c1ccccc1)c1ccccc1	85*	-56	/	/	78*	20	/	43*	102*
O=C(Nc1ccccc1)OCCc1ccccc1	-260	-60	/	/	-11	13	/	/	/
CCOc1cc(C=C(C(=O)OC)C(=O)OC)ccc1OCc1ccc([N+](=O)[O-])cc1	92*	52*	3	/	83*	29	/	98*	107*
COc1ccc(-c2csc(Nc3ccc(S(N)(=O)=O)cc3)n2)cc1	-15	-4	2	35	-5	7	/	/	/
NC(=O)C1(Nc2ccc(Br)cc2)CCCC1	15	6	/	/	-2	4	/	/	/
Cc1nc(NC2=NCN(CCCN3CCOCC3)CN2)nc2c(C)cccc12	4	-4	-3	/	-66	22	66*	/	/
Cn1nnnc1Sc1ncnc2scc(-c3cccc(F)c3)c12	75*	43	/	/	64*	15	103*	54*	104*
CCCCCCCCCCOC(=O)Cn1c(COc2ccc(Cl)cc2)[n+](C)c2ccccc21	19	43	14	83*	19	33	103*	/	/
O=C(NCc1ccccc1)C(c1ccc(-c2ccccc2)cc1)n1c(=O)c(-c2ccco2)nc2ccccc21 (stereo not drawn)	-21	/	/	/	/	-4	/	/	/
CCOc1ccc(NC(=O)COc2ccc(C(=O)NCc3cccc(OC)c3)cc2OC)cc1	2	9	/	/	-5	-1	/	/	/
O=C(NCCN1CCN(Cc2ccccc2)CC1)c1ccc(CS(=O)(=O)c2c(Cl)cccc2Cl)o1	5	5	/	/	9	3	/	/	/
Cc1cccc(NC(=O)C23CCC(C)(C(=O)O2)C3(C)C)c1 (stereo not drawn)	10	4	-2	21	3	3	/	/	/
C[C@H](CO)N1C[C@H](C)[C@@H](CN(C)C)Oc2c(NS(=O)(=O)c3cn(C)cn3)cccc2C1=O	3	-11	/	/	20	-2	/	/	/
O=C1C=C(N2CCOCC2)c2cccc3cccc1c23	-7	2	/	/	4	-9	/	/	/
Cc1ccc(Nc2nc(N)nc(CCl)n2)c(C)c1	-95	-27	0	-45	36	96*	103*	/	/
CNC(=O)c1ccc(-c2cc3onc(-c4ccccc4)c3c(=O)n2C)cc1	-252	-31	/	/	5	10	/	/	/
CCn1c(C)cc(C(=O)CN2C(=O)c3ccccc3S2(=O)=O)c1C	73*	83*	/	/	93*	34	/	88*	77*
Cc1cccc(Oc2sc(C(=O)c3ccccc3)c(N)c2C#N)c1	43*	-8	-2	5	48	12	/	20	43
COc1cc(C(=O)C(=O)N2CCC(Cc3ccccc3)CC2)cc2ccccc12	2	/	/	/	/	-3	/	/	/
COc1cc(NC(=O)Cn2ncc(Cl)c(Cl)c2=O)c(C)cc1[N+](=O)[O-]	93*	68*	1	121*	98*	93*	/	98*	106*
O=C(c1ccccc1)C(CCC(CN1CCOCC1)C(=O)c1ccccc1)CN1CCOCC1 (stereo not drawn)	76*	51*	-3	-5	85*	-15	92*	/	/
Cc1ccc(NC(=O)c2cc(C)n(-c3cccc(C)c3)c2C)cc1	-205	44	5	-62	37	30	/	/	/
SMILES	HIF-2a block	TROY signal inh	HSP90 inh	aSyn UTR inh	TWEAK-Fn14 inh	C8 TRAIL sens	Mdm2-MdmX confirm	HIF-2a inh conf	HIF-1a cs
COc1ccc(C(=O)/C=C/C(=O)N(CC(=O)NC2CCCCC2)CC2CCCO2)c(O)c1 (stereo not drawn)	94*	50*	4	73*	84*	12	/	99*	107*
C=C1C(=O)c2sccc2C(c2ccc(OC)c(OC)c2)C1COC(C)=O (stereo not drawn)	87*	69*	/	/	100*	93*	/	99*	106*
CCCOc1ccc(C(=O)C(CN2CCCC2)c2ccccc2)cc1 (stereo not drawn)	86*	16	7	-47	33	10	/	-18	104*
O=C(Nc1ccc(NC(=O)c2cccs2)cc1)c1ccc2c(c1)OCCO2	47*	-7	-1	35	-47	3	/	45*	15
N#Cc1ccc(CSc2nnc(-c3c[nH]c4ccccc34)n2-c2ccccc2)cc1	47*	16	5	24	27	-2	/	30	71*
Cc1nnc(NC(=O)c2nc(S(=O)(=O)Cc3ccccc3C)ncc2Cl)s1	91*	28	1	-39	102*	97*	103*	10	105*
NNC(=O)c1cccc(COc2cccc(Br)c2)c1	-79	-72	-1	-86	-21	-9	/	/	/
Cc1[nH]n(-c2ccccc2)c(=O)c1C=NCc1ccco1	/	/	1	-114	/	/	/	/	/
CC[C@@H](C)[C@H](CNC)NC[C@@H](Cc1cccc2ccccc12)NCCc1cccc(C(F)(F)F)c1	15	-9	1	125*	-56	96*	103*	/	/
Cc1ccc(CNc2nc3cc(-c4ccccc4)sc3c(=O)n2C)c(C)c1	-54	0	/	/	14	8	/	/	/
C=CCOc1ccccc1C(=O)/C=C1/C(=O)Nc2ccccc21	80*	20	14	-25	24	12	/	32	55*
CC(=O)c1c(C)oc2ccc(N(C(C)=O)S(=O)(=O)c3ccc(Cl)c([N+](=O)[O-])c3)cc12	69*	88*	-2	112*	42	25	/	-1	107*
Cc1ccc(C)c(S(=O)(=O)Nc2ccc(O)c(Sc3ncn[nH]3)c2)c1	10	-4	1	-16	-5	1	/	/	/
CSc1nnc(NC(=O)c2nc(S(=O)(=O)Cc3cccc(C)c3)ncc2Cl)s1	73*	46	-2	-10	94*	84*	103*	33	107*
Cc1cc(C(=O)CN2C(=O)c3ccccc3S2(=O)=O)c(C)n1C(C)C	76*	84*	/	/	93*	27	/	86*	82*
O=C(NC(=S)Nc1nc2c(s1)CCCC2)c1ccc(C(=O)c2ccccc2)cc1	-50	-31	-2	16	25	10	/	/	/
Cn1c(=O)[nH]c(=O)c2c1nc([N+](=O)[O-])n2Cc1ccccc1	97*	16	0	-42	73*	85*	103*	/	/

From PubChem BioAssay
